Measurements taken from ChEMBL document CHEMBL3988442, “University of Dundee, Small-Polar-MMV Screening Library” (2021).
Out of some 66,000 compounds screened, about 960 (1.5%) showed an effect of 50% or more. The full list was thinned out, with strong results kept by preference.

Test system: Trypanosoma brucei
Assay: Trypanosoma brucei 72 hour study
Assay type: functional, organism-based
Set-up: scale not given: in the data most compounds retested in dose-response had high values

O=C(NCc1ccco1)[C@@H]1CCO[C@@H]2CCN(C3CCOCC3)C[C@H]21.O=C(O)C(F)(F)F
Percent Effect (30 µM, 30.03 µM): -32.7%

CC(=O)N1[C@H](CN(C)C)C[C@@H]2CN(C(=O)c3ccno3)CC[C@@H]21.O=C(O)C(F)(F)F
Percent Effect (30.3 µM, […]): 5.246%

Cc1nc(C)n(CC2CN(Cc3ccccc3C#N)CCO2)n1 (centres undefined)
Percent Effect (30.3 µM, […]): 19.46%

Cc1nc(C)n(CC2CN(Cc3cccc4ccccc34)CCO2)n1 (centres undefined)
Percent Effect (30.3 µM, […]): 20.23%

Cc1nc(C)n(CC2CN(Cc3ccccc3OC(C)C)CCO2)n1 (centres undefined)
Percent Effect (30.3 µM, […]): 101%

Cn1cc(CN2CCC[C@]3(C[C@@H](Oc4ncccc4F)CO3)C2)cn1.O=C(O)C(F)(F)F.O=C(O)C(F)(F)F
Percent Effect (30.3 µM, […]): 0.8954%

CNC(=O)[C@H]1C[C@@H]2CN(Cc3ccccc3)C[C@H]1O2.O=C(O)C(F)(F)F
Percent Effect (30.3 µM, […]): 0.1079%

CN1CCN(c2ncccn2)CC(C(=O)N(C)C)C1 (centres undefined)
Percent Effect (30.3 µM, […]): -26.5%

CN(C)Cc1nc2c(o1)CN(S(=O)(=O)c1cccs1)C2.O=C(O)C(F)(F)F
Percent Effect (30.3 µM, […]): 5.819%

Cn1ncc(CN2CCc3onc(-c4cccc(F)c4)c3C2)c1C1CC1
Percent Effect (30 µM, 30.03 µM): 32.05%

Fc1cccc(-c2noc3c2CN(Cc2cncn2C2CC2)CC3)c1
Percent Effect (30 µM, 30.03 µM): 24.68%

CC(C)c1nc(CN2CCc3onc(-c4cccc(F)c4)c3C2)no1
Percent Effect (30 µM, 30.03 µM): 51.01%

CC(C)(C)c1nc(CN2CCc3onc(-c4cccc(F)c4)c3C2)no1
Percent Effect (30 µM, 30.03 µM): 51.86%

CC(C)Cc1nc(CN2CCc3onc(-c4cccc(F)c4)c3C2)no1
Percent Effect (30 µM, 30.03 µM): 18.46%

CC(C(=O)N(C)C)N1CCc2onc(-c3cccc(F)c3)c2C1 (centres undefined)
Percent Effect (30 µM, 30.03 µM): -18.33%

Cn1cc(CNC2CC3(CCN(S(C)(=O)=O)CC3)c3ccccc32)cn1.O=C(O)C(F)(F)F (centres undefined)
Percent Effect (30.3 µM, […]): -14.03%

CC(C)c1nnc(N2C[C@@H]3CC[C@H](C2)N(CC2CCC2)C3)s1
Percent Effect (30 µM, 30.03 µM): -2.589%

CN(C)Cc1cnc(C2CCN(C(=O)c3ccccc3F)C2)[nH]1.Cl (centres undefined)
Percent Effect (30.3 µM, […]): 3.217%

O=C(Cn1ccc2sccc2c1=O)NCCCc1ccccc1
Percent Effect (30 µM, 30.03 µM): -11.95%

Cn1cccc1C(=O)N1CCC2(CC1)CC(N1CCOCC1)C2.O=C(O)C(F)(F)F
Percent Effect (30.3 µM, […]): -54.57%

CCNC(=O)NC1CCC(Oc2ccccc2C#N)CC1 (centres undefined)
Percent Effect (30 µM, 30.03 µM): 74.2%

CN(C)CCN(C)C(=O)NC1CCC(Oc2ccccc2C#N)CC1 (centres undefined)
Percent Effect (30 µM, 30.03 µM): 7.047%

CN(C)C1(C(=O)NC2CCC(Oc3ccccc3C#N)CC2)CCC1 (centres undefined)
Percent Effect (30 µM, 30.03 µM): -17.82%

CCOCc1ccc(CNc2cncc(-n3cccn3)n2)cc1
Percent Effect (10 µM): -32.35%

CC(NC(=O)C(C)(C)C)c1cc(O)nc(-c2cccnc2)n1 (centres undefined)
Percent Effect (30.3 µM, […]): -7.147%

CC(=O)NCC1CCN(C(=O)c2csc(-c3ccc(C)cc3C)n2)CC1
Percent Effect (30 µM, 30.03 µM): 56.57%

CC(=O)N1CCN(C(=O)c2csc(-c3ccc(C)cc3C)n2)CC1
Percent Effect (10 µM): -21.97%

CC(=O)N1CCCN(C(=O)c2csc(-c3ccc(C)cc3C)n2)CC1
Percent Effect (30 µM, 30.03 µM): 20.93%

CN(C)C1CCC2(CCN(Cc3nccn3C)CC2)c2ccccc21.O=C(O)C(F)(F)F.O=C(O)C(F)(F)F (centres undefined)
Percent Effect (30.3 µM, […]): -42.21%

CNCC(=O)N1CC(c2cc(Nc3ncccn3)nc(C)n2)C1.Cl
Percent Effect (30 µM, 30.03 µM): -14.51%

Cn1cnnc1C1CCCN(C(=O)c2cc(-c3ccccc3)on2)C1 (centres undefined)
Percent Effect (30 µM, 30.03 µM): -25.06%

CCN(CC)CCCNCc1cc2cccc(C)c2[nH]c1=O
Percent Effect (30.3 µM, […]): -3.275%

CCN(CC)CCCNCc1cc2cc(C)ccc2[nH]c1=O
Percent Effect (30.3 µM, […]): -2.792%

CCN(CC)CCCNCc1cc2cc(C)cc(C)c2[nH]c1=O
Percent Effect (30.3 µM, […]): 66.62%

Cc1cc(C(=O)NCCN2CCCCC2C)nn1C(C)(C)C (centres undefined)
Percent Effect (30 µM, 30.03 µM): -37.93%

Cl.O=C(Nc1cccc(CNCc2ccsc2)c1)C1CC1
Percent Effect (10 µM): -60.42%

COCc1cc(NCCCSc2nnc(C)s2)ncn1
Percent Effect (30 µM, 30.03 µM): 0.4948%

CNC(=O)CC1CC2(CCN(CC3CC3)CC2)Oc2ccccc21.O=C(O)C(F)(F)F (centres undefined)
Percent Effect (30.3 µM, […]): -8.019%

O=C(CCc1nc(-c2ccccc2)no1)N[C@H]1COC[C@@H]1N1CCCC1
Percent Effect (30.3 µM, […]): 62.68%

CO[C@H]1CNC[C@@H]1NC(=O)CCc1nc(-c2ccccc2)no1
Percent Effect (30.3 µM, […]): 14.68%

CCO[C@H]1COC[C@@H]1NC(=O)CCc1nc(-c2ccccc2)no1
Percent Effect (30.3 µM, […]): -3.299%

COCCN1C(=O)[C@H]2CC[C@@H]1CN(S(=O)(=O)c1ccc(OC)cc1)C2
Percent Effect (30.3 µM, […]): -80.52%

Cc1cc(NCCS(C)(=O)=O)nc2cc3c(cc12)CCC3
Percent Effect (30 µM, 30.03 µM): 3.514%

COc1cc2nc(NCCN3CCNC3=O)cc(C)c2cc1OC
Percent Effect (30 µM, 30.03 µM): 57.38%

COc1cc2nc(NCCNS(C)(=O)=O)cc(C)c2cc1OC
Percent Effect (30 µM, 30.03 µM): 21.73%

Cc1cc(NCCNS(C)(=O)=O)nc2cc3c(cc12)CCC3
Percent Effect (30 µM, 30.03 µM): 12.23%

COc1cc(OC)c2nc(NCCN3CCNC3=O)cc(C)c2c1
Percent Effect (30 µM, 30.03 µM): 22.56%

Cc1cc(NCCN2CCNC2=O)nc2cc3c(cc12)CCC3
Percent Effect (30 µM, 30.03 µM): 101.3%

Cc1cc(C(=O)N2CCn3cc(CN4CCOCC4)nc3C2)no1.O=C(O)C(F)(F)F
Percent Effect (30.3 µM, […]): -304.6%

CN1CC(=O)N(c2ccsc2)CC12CCN(C(=O)CC1CCCC1)C2.O=C(O)C(F)(F)F (centres undefined)
Percent Effect (30 µM, 30.03 µM): 8.203%

O=C(C[C@@H]1COC[C@H]2CN(C3CCCC3)C[C@@H]12)NCc1cccnc1.O=C(O)C(F)(F)F.O=C(O)C(F)(F)F
Percent Effect (30.3 µM, […]): 5.505%

Cc1noc(CN2CCC(Cc3ccc(F)cc3)CC2)n1
Percent Effect (30.3 µM, […]): -2.984%

CN(C)C(=O)N1C[C@@H]2CC[C@H](C1)N(Cc1nnc(C3CC3)o1)C2
Percent Effect (30 µM, 30.03 µM): -29.28%

CNc1cc(-c2ccc(COCCN)cc2)c2cc[nH]c2n1
Percent Effect (30 µM, 30.03 µM): -16.28%

CCCNCc1ccc(-c2ccnc3[nH]ccc23)cc1
Percent Effect (30.3 µM, […]): 63.66%

Cc1cnccc1-c1cc(NCCO)nc2[nH]ccc12
Percent Effect (30 µM, 30.03 µM): -32%

Nc1cc(-c2cc(O)cc(C(=O)O)c2)c2cc[nH]c2n1
Percent Effect (30 µM, 30.03 µM): -9.984%

CCNCCOc1ccc(-c2cc(N)nc3[nH]ccc23)cc1
Percent Effect (30.3 µM, […]): 21.45%

CCCNCc1ccc(-c2cc(N)nc3[nH]ccc23)cc1
Percent Effect (30.3 µM, […]): 58.31%

CC(C)N1CCC(c2nc3ccc(-c4ccnn4C)cn3n2)CC1.O=C(O)C(F)(F)F
Percent Effect (30.3 µM, […]): -11.51%

O=C(CC1CCCC1)N1CCC2(CCN2Cc2ccc(F)cc2)C1.O=C(O)C(F)(F)F (centres undefined)
Percent Effect (30.3 µM, […]): -0.9298%

CCc1nnc(CN(C)CC2CCCCC2)o1
Percent Effect (30 µM, 30.03 µM): -20.72%

Cc1cnc(C(=O)N2CCc3ncnc(C)c3CC2)cn1
Percent Effect (30 µM, 30.03 µM): 54.93%

Cc1ncnc2c1CCN(C(=O)c1cnccn1)CC2
Percent Effect (30.3 µM, […]): 17.88%

Cc1ccc(C(=O)N2CCc3ncnc(C)c3CC2)cn1
Percent Effect (30 µM, 30.03 µM): 1.33%

CCNC(=O)N(C)C1CCN(Cc2ncc(C)c(OC)c2C)CC1
Percent Effect (10 µM): -34.27%

Cc1cc(C(=O)N2CCC3(CC2)CC(c2cccnc2)C(=O)N3)no1.O=C(O)C(F)(F)F (centres undefined)
Percent Effect (30 µM, 30.03 µM): -44.38%

Cc1ncc(CNC2CC(=O)N(CCc3ccc(F)cc3)C2)n1C (centres undefined)
Percent Effect (30 µM, 30.03 µM): 23.38%

O=C1CC(NCc2ccncc2)CN1CCc1cccc(Cl)c1 (centres undefined)
Percent Effect (30 µM, 30.03 µM): -25.97%

O=C1CC(NCc2ncc[nH]2)CN1CCc1cccc(Cl)c1 (centres undefined)
Percent Effect (30 µM, 30.03 µM): 84.65%

O=C1CC(NCc2ccccn2)CN1CCc1ccc(F)cc1 (centres undefined)
Percent Effect (30 µM, 30.03 µM): 2.338%

COc1ccc(CCN2CC(NCc3ncc[nH]3)CC2=O)cc1 (centres undefined)
Percent Effect (30 µM, 30.03 µM): 64.92%

Cc1nc[nH]c1CNC1CC(=O)N(CCc2cccc(Cl)c2)C1 (centres undefined)
Percent Effect (30 µM, 30.03 µM): -48.22%

CCN1CCN(C(C)CNC(=O)Nc2nc3ccccc3s2)CC1 (centres undefined)
Percent Effect (30.3 µM, […]): 21.11%

Fc1ccc(CN2CCc3ncnc(C4CC4)c3CC2)cc1.O=C(O)C(F)(F)F
Percent Effect (30 µM, 30.03 µM): -12.14%

Cc1ccc(O)c(-c2cc(NCCO)nc3[nH]ccc23)c1
Percent Effect (30 µM, 30.03 µM): -9.914%

CC(=O)N1[C@H](CN(C)C)C[C@@H]2CN(C(=O)c3occc3C)CC[C@@H]21.O=C(O)C(F)(F)F
Percent Effect (30.3 µM, […]): -4.239%

O=C(O)C(F)(F)F.O=S(=O)(C1CC1)N1CCO[C@H]2[C@@H](Oc3ncccc3F)CC[C@@H]21
Percent Effect (30.3 µM, […]): -15.89%

CC(C)c1cn(CC(=O)NC2CC(=O)N(CCc3ccccc3)C2)nn1 (centres undefined)
Percent Effect (30.3 µM, […]): -9.844%

CCN(Cc1noc(CC(C)C)n1)Cc1ccccc1Cl
Percent Effect (30.3 µM, […]): 100%

CCN(Cc1noc(CC(C)C)n1)Cc1ccccc1C
Percent Effect (30.3 µM, […]): 13.68%

CCN(Cc1noc(CC(C)C)n1)Cc1ccccc1C(=O)O
Percent Effect (30.3 µM, […]): 12.17%

COc1cccc(CN2CCCC(c3nn(C)c4nccnc34)C2)c1.Cl (centres undefined)
Percent Effect (30.3 µM, […]): -9.344%

Cc1cnc(CN2C[C@H]3C[C@H](Oc4ccccc4)C[C@H]3C2)cn1
Percent Effect (30.3 µM, […]): -12.87%

Cc1nc(COCc2cnc3n2CCN(CC2CCC2)C3C)cs1.O=C(O)C(F)(F)F (centres undefined)
Percent Effect (30 µM, 30.03 µM): 77.97%

Cc1nc(COCc2cnc3n2CCN(C)C3C)cs1.O=C(O)C(F)(F)F (centres undefined)
Percent Effect (30.3 µM, […]): 14.84%

Cc1nc(COCc2cnc3n2CCN(C2CCC2)C3C)cs1.O=C(O)C(F)(F)F (centres undefined)
Percent Effect (30 µM, 30.03 µM): -3.887%

O=C(NCc1ccco1)[C@H]1C[C@@H]2CCN(c3cccc(F)c3)C[C@H]2O1.O=C(O)C(F)(F)F
Percent Effect (30.3 µM, […]): 0.588%

COc1ccc(-c2nc(CN3CCCC(OC)C3)c(C)o2)c(F)c1 (centres undefined)
Percent Effect (30.3 µM, […]): 99.32%

COCc1ncn(Cc2nc(-c3ccc(OC)cc3F)oc2C)n1
Percent Effect (30.3 µM, […]): -22.44%

CCCOC1CCCN(Cc2nc(-c3ccc(F)cc3F)oc2C)C1 (centres undefined)
Percent Effect (30.3 µM, […]): 19.33%

Cc1nnc(CN2C[C@H]3CC[C@@H]2CN(C2Cc4ccccc4C2)C3)o1
Percent Effect (30 µM, 30.03 µM): 19.71%

COCC1N(C(=O)c2ccco2)[C@H]2CC[C@]1(O)CC2 (some centres undefined)
Percent Effect (30.3 µM, […]): -31.26%

O=C(NCC1CC1)[C@H]1C[C@@H]2CN(S(=O)(=O)Cc3ccccc3)C[C@H]1O2
Percent Effect (30 µM, 30.03 µM): -18.74%
